Over roughly 8,300 sequences, “log2 fold change of degron read counts, EGFP-low vs EGFP+ sorted cells (limma voom), compound-induced degradation” has its median near -1.1; the highest 2% begin near 3.2. Many of the other results were omitted from the sample, so the highest values are more common in it than they were.
T1: CRBN, Q96SW2
T1 chain: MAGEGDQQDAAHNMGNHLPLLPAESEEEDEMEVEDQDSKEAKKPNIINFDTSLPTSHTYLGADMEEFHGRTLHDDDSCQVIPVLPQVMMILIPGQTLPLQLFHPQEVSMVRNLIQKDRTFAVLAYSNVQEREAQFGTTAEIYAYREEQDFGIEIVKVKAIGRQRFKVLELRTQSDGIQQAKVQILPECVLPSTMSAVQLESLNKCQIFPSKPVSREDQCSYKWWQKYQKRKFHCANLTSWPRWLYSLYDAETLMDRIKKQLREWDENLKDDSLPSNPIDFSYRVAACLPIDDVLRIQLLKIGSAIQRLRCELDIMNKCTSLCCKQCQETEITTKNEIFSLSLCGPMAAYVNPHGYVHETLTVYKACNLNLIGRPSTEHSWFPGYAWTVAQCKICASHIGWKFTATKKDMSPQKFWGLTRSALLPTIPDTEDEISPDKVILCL

B1: 46F_47E_49N_50Q_52G_53R_54A_55F_67L_, Q9UKT9 (peptide)
chain: FECNQCGRAFTQKGNLLRHIKL
B2: 46L_47Q_49N_50Q_52G_53F_54P_55C_67L_, Q9UKT9 (peptide)
chain: LQCNQCGFPCTQKGNLLRHIKL
B3: 46F_47Q_49D_50Q_52G_53A_54L_55F_67L_, Q9UKT9 (peptide)
chain: FQCDQCGALFTQKGNLLRHIKL
B4: 46F_47G_49P_50Q_52G_53A_54M_55F_67L_, Q9UKT9 (peptide)
chain: FGCPQCGAMFTQKGNLLRHIKL
B5: 46L_47I_49E_50I_52G_53F_54V_55C_67L_, Q9UKT9 (peptide)
chain: LICEICGFVCTQKGNLLRHIKL
B6: 46F_47E_49N_50Q_52G_53A_54N_55F_67L_, Q9UKT9 (peptide)
chain: FECNQCGANFTQKGNLLRHIKL
B7: 46F_47T_49D_50I_52G_53A_54Q_55F_67L_, Q9UKT9 (peptide)
chain: FTCDICGAQFTQKGNLLRHIKL
B8: 46F_47Q_49D_50I_52G_53A_54Q_55F_67L_, Q9UKT9 (peptide)
chain: FQCDICGAQFTQKGNLLRHIKL
B9: 46F_47L_49D_50I_52G_53A_54Q_55F_67L_, Q9UKT9 (peptide)
chain: FLCDICGAQFTQKGNLLRHIKL
B10: 46F_47C_49D_50I_52G_53A_54Q_55F_67L_, Q9UKT9 (peptide)
chain: FCCDICGAQFTQKGNLLRHIKL
B11: 46F_47F_49D_50I_52G_53A_54Q_55F_67L_, Q9UKT9 (peptide)
chain: FFCDICGAQFTQKGNLLRHIKL
B12: 46F_47D_49D_50I_52G_53A_54Q_55F_67L_, Q9UKT9 (peptide)
chain: FDCDICGAQFTQKGNLLRHIKL
B13: 46F_47H_49D_50I_52G_53A_54Q_55F_67L_, Q9UKT9 (peptide)
chain: FHCDICGAQFTQKGNLLRHIKL
B14: 46F_47W_49D_50I_52G_53A_54Q_55F_67L_, Q9UKT9 (peptide)
chain: FWCDICGAQFTQKGNLLRHIKL
B15: 46F_47Y_49D_50I_52G_53A_54Q_55F_67L_, Q9UKT9 (peptide)
chain: FYCDICGAQFTQKGNLLRHIKL
B16: 46F_47S_49P_50Q_52G_53A_54R_55F_67L_, Q9UKT9 (peptide)
chain: FSCPQCGARFTQKGNLLRHIKL
B17: 46L_47R_49P_50I_52G_53F_54H_55C_67L_, Q9UKT9 (peptide)
chain: LRCPICGFHCTQKGNLLRHIKL
B18: 46F_47E_49E_50I_52G_53H_54T_55F_67L_, Q9UKT9 (peptide)
chain: FECEICGHTFTQKGNLLRHIKL
B19: 46F_47E_49N_50V_52G_53A_54C_55F_67L_, Q9UKT9 (peptide)
chain: FECNVCGACFTQKGNLLRHIKL
B20: 46F_47A_49E_50I_52G_53A_54I_55F_67L_, Q9UKT9 (peptide)
chain: FACEICGAIFTQKGNLLRHIKL
B21: 46F_47W_49E_50I_52G_53A_54I_55F_67L_, Q9UKT9 (peptide)
chain: FWCEICGAIFTQKGNLLRHIKL
B22: 46F_47I_49E_50I_52G_53A_54I_55F_67L_, Q9UKT9 (peptide)
chain: FICEICGAIFTQKGNLLRHIKL
B23: 46F_47N_49E_50I_52G_53A_54I_55F_67L_, Q9UKT9 (peptide)
chain: FNCEICGAIFTQKGNLLRHIKL
B24: 46F_47F_49E_50I_52G_53A_54I_55F_67L_, Q9UKT9 (peptide)
chain: FFCEICGAIFTQKGNLLRHIKL
B25: 46F_47H_49E_50I_52G_53A_54I_55F_67L_, Q9UKT9 (peptide)
chain: FHCEICGAIFTQKGNLLRHIKL
B26: 46F_47E_49E_50I_52G_53A_54I_55F_67L_, Q9UKT9 (peptide)
chain: FECEICGAIFTQKGNLLRHIKL
B27: 46F_47Y_49E_50I_52G_53A_54I_55F_67L_, Q9UKT9 (peptide)
chain: FYCEICGAIFTQKGNLLRHIKL
B28: 46F_47G_49E_50I_52G_53A_54I_55F_67L_, Q9UKT9 (peptide)
chain: FGCEICGAIFTQKGNLLRHIKL
B29: 46F_47R_49E_50I_52G_53A_54I_55F_67L_, Q9UKT9 (peptide)
chain: FRCEICGAIFTQKGNLLRHIKL
B30: 46F_47D_49E_50I_52G_53A_54I_55F_67L_, Q9UKT9 (peptide)
chain: FDCEICGAIFTQKGNLLRHIKL
B31: 46F_47S_49E_50I_52G_53A_54I_55F_67L_, Q9UKT9 (peptide)
chain: FSCEICGAIFTQKGNLLRHIKL

Target: T1, CRBN, Q96SW2
Experiment: log2 fold change of degron read counts, EGFP-low vs EGFP+ sorted cells (limma voom), compound-induced degradation; higher = more compound-induced degradation of the degron-EGFP fusion; degrons are variants of IKZF1/3 zinc finger 2; compound dose not given here
Conditions: Jurkat, 18 h
Experimental: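 Pooled library of 8380 IKZF3 ZF2 degron mutants (positions 146-167 varied within the IKZF3 130-189 degron; only the varied core is printed, flanks not printed) fused to EGFP with IRES-mCherry, lentivirally expressed in Jurkat cells. mCherry+ cells were treated with one IMiD compound for 18 h (dose not stated) and FACS-sorted into EGFP-low and EGFP+ populations. Degron sequences were counted by NGS, and log2FC (EGFP-low vs EGFP+) was estimated by limma voom over 3 biological replicates.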

[1] = compound: compound 19 (5-tert-butyl-thalidomide)
[2] = compound: compound 22 (5-morpholino-thalidomide)
[3] = compound: compound 33 (diphenyl IMiD analogue)
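Further: pooled lentiviral library of zinc finger degron-EGFP fusions in mCherry-positive Jurkat cells, FACS-sorted after compound exposure, with degron abundance counted by next-generation sequencing.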

| Sequence | log2 fold change of degron read counts [1] | log2 fold change of degron read counts [2] | log2 fold change of degron read counts [3] | log2 fold change of degron read counts (compound: thalidomide) |
| --- | --- | --- | --- | --- |
| B1 | -3.75 | -4.2 | -2.96 | -3.19 |
| B2 | -2.34 | -3 | -2.68 | -1.74 |
| B3 | -3.22 | -2 | -1.8 | -0.219 |
| B4 | 1.86 | -1.68 | 0.259 | -2.04 |
| B5 | -0.507 | 0.245 | 1.34 | 1.57 |
| B6 | -3.06 | -3.6 | -1.14 | -1.62 |
| B7 | -0.504 | 1.41 | 1.33 | 1.15 |
| B8 | -0.785 | 1.6 | 1.09 | 2.9 |
| B9 | -0.363 | -1.53 | 0.682 | 0.0613 |
| B10 | 1.75 | 1.58 | 1.41 | 0.205 |
| B11 | 3.41 | 3.28 | 1.67 | 0.0187 |
| B12 | 0.389 | -1.35 | -1.71 | -1.04 |
| B13 | 1.04 | 1.14 | -0.0246 | -1.24 |
| B14 | 2.88 | 3.68 | 1.52 | 0.174 |
| B15 | 3.18 | 3.55 | 2.11 | -0.00703 |
| B16 | 0.264 | -0.514 | -0.493 | -0.61 |

| Sequence | log2 fold change of degron read counts [1] | log2 fold change of degron read counts [2] | log2 fold change of degron read counts [3] | log2 fold change of degron read counts (compound: thalidomide) |
| --- | --- | --- | --- | --- |
| B17 | -0.0105 | 0.25 | 1.59 | 2.32 |
| B18 | -3.53 | -3.12 | -2.68 | -2.57 |
| B19 | -1.77 | -2.3 | 0.438 | 0.297 |
| B20 | 3.52 | 1.96 | 0.532 | 0.207 |
| B21 | 3.17 | 3.55 | 2.41 | 0.519 |
| B22 | -0.706 | 0.427 | 2.23 | 1.71 |
| B23 | 0.366 | -0.376 | -0.467 | -0.484 |
| B24 | 3.4 | 3.61 | 1.62 | 0.938 |
| B25 | 1.06 | 0.746 | 0.49 | -0.388 |
| B26 | -1.24 | -1.08 | 1.05 | 2.4 |
| B27 | 3.43 | 3.53 | 2.4 | 0.401 |
| B28 | 2.93 | 2.72 | 1.73 | 0.804 |
| B29 | -1.64 | -0.637 | 1.17 | 1.56 |
| B30 | -0.448 | -0.893 | -0.134 | -0.014 |
| B31 | 2.19 | 1.4 | 1.65 | 0.91 |

Source: the supplement of paper PMC12645437, “Orthogonal IMiD-Degron Pairs Induce Selective Protein Degradation in Cells” (ACS Chemical Biology, 2025)
